This is an account of results in PubChem BioAssay AID1347383 (Zoeller Lab, School of Medicine, Boston University, 2020).

Calls of active or inactive are those of the source.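 How the source made its calls: active means cell survival after UV exposure 2 SD above solvent-only control wells at 10 µM, confirmed on one or two repeats; inactive means the rest.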

This assay is described as follows: protection of CHO cells from pyrene-fatty acid UV killing, primary screen, phospholipid biosynthesis inhibitor project, ZR-82 cells, Analyticon library, screen 2 (AID 1347383).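 Further: survival reflects blocked phospholipid synthesis cutting uptake of the phototoxic fatty acid; compound and fatty acid exposure 3 h then viability read next day.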 The following applies: ZR-82 CHO cells, CellTiter Blue, at 10 µM; peroxisome-deficient CHO-K1 variant, with DGAT-1, DGAT-2 and ACAT inhibitors unless noted. (Resazurin is reduced to fluorescent resorufin, in cell work by metabolically active cells.)
Turning to `CN1C(=O)c2ccccc2NC(=O)[C@]12O[C@@H]2c1ccccc1`, the compound was classed as inactive.
Take `C[C@@H]1CCC2[C@@H](C)C(=O)OC3O[C@]4(C)CCC1[C@]32OO4` (stereo partly drawn): the result was inactive.
Next, `CO[C@@H]1[C@H](O)[C@@H](O[C@@H]2C[C@H]3CC[C@@H]4C(CC[C@]5(C)[C@@H](C6=CC(=O)OC6)CC[C@]45O)[C@@]3(C)[C@H](O)C2)O[C@H](C)[C@@H]1O` (stereo partly drawn): “inactive”; `COc1ccc(C23CCC(=O)C=C2N(C)CC3)cc1OC` (stereo not drawn): “inactive”.
Next, `CO[C@@H]1[C@@H](O)[C@H](C)O[C@@H](O[C@H]2CC[C@]3(C)C4CC[C@]5(C)[C@H](C6=CC(=O)OC6)CC[C@]5(O)C4CC[C@@H]3C2)[C@H]1OC(C)=O` (stereo partly drawn): “inactive”.
For `CCCCCCCCCCCCCCCc1cccc(O)c1O` the value was “inactive”; for `CC#CC#Cc1ccc(C#CC(O)COC(C)=O)s1` (stereo not drawn), “inactive”; for `CC1CC(C)C(=O)C(C(O)CC2CC(=O)NC(=O)C2)C1` (stereo not drawn), “inactive”.
With `OCC(O)Cc1ccc2c(c1)OCO2` (stereo not drawn), the outcome is “inactive [setting not given]”.
As to `CCC1CN2CCC3(C(=O)Nc4cccc(O)c43)C2CC1/C(=C/OC)C(=O)OC` (stereo not drawn), the call was inactive.
For `CN1Cc2c(ccc3c2OCO3)[C@@H]2[C@H]1c1cc3c(cc1C[C@@H]2O)OCO3` the value was “inactive”; for `COc1ccc(C23C=C4C5CC6(O)CC7N(CCC57c5ccc(OC)c(OC)c5)C4(CC2NCC3)O6)cc1OC` (stereo not drawn), “inactive”.
Next, `O=C1N[C@@H](Cc2ccccc2)CN2CCCC[C@@H]12`: “inactive”.
